“And” between values parts separate entries of the source, which are not always exact repeats. Identical values can stand only once. The campaign covered roughly 220,000 compounds. About 2,000 (0.91%) were called active. Not shown: some 2% with an inconclusive outcome. Only a sample is shown. Potency and affinity values are given separately. Values without a mark were called inactive. Cut-off read from the data, not from the text of the source: inconclusive = inhibition above about 80% without an active follow-up result; inactive = below that; test concentration not stated here.
Assay: M. tuberculosis H37Rv growth inhibitors, H37Rv strain (AID 1626);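 note: bacteria incubated seven days before Alamar blue readout; 0% = bacteria only wells and 100% = bacteria with antibiotic wells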
Conditions: active compounds read high, concentration not given here

For `O=C(CN1C(=O)c2cccc3cccc1c23)Nc1ccc(S(=O)(=O)Nc2nccs2)cc1`, which inhibition is on record?
Its inhibition is -0.34%.

For `COC(=O)c1ccc(/C=N/OCC(=O)NC2CCCC(C)C2C)cc1` (centres undefined), which inhibition is on record?
The inhibition was 10.8%.

With `O=C(CSc1nc(-c2ccccc2)cs1)NCc1ccco1` as the compound, how does the inhibition read?
The inhibition was 3.71%.

With `COc1ccc(CC(=O)NC(C)(C)CC(C)=O)cc1OC` as the compound, how does the inhibition read?
The inhibition was 6.3%.

Which inhibition does the source give for `CSc1ccc(-c2nnn(Cc3ccc(C)cc3)n2)cc1` here?
Its inhibition is -7.23%.

Which inhibition does the source give for `C=CCSc1nc(-c2ccc(OC)cc2)c(C#N)c(=O)n1CC=C` here?
The inhibition was 15.4%.

Which inhibition does the source give for `COc1ccc(/C=C/C(=O)NCC(=O)n2nc(C)cc2C)cc1` here?
The inhibition was -7.73%.

With `COc1ccc2[nH]c(=O)c(CN(C)C(=O)C3CCCCC3)cc2c1` as the compound, how does the inhibition read?
Its inhibition is 4.58%.

With `O=C1NC(=O)C2C1C(c1cccs1)NN2Cc1ccccc1` (centres undefined) as the compound, how does the inhibition read?
Its inhibition is 3.37%.

With `Cc1nn(CCC#N)c(NC(=O)c2ccc(Cl)cc2)c1P(=O)(Nc1ccc([N+](=O)[O-])cc1)N1CCOCC1` (centres undefined) as the compound, how does the inhibition read?
Its inhibition is -25.7%.

With `COc1ccc(-c2c(=O)n(OCc3ccccc3[N+](=O)[O-])c3ccccc3[n+]2[O-])c(OC)c1` as the compound, how does the inhibition read?
The inhibition was 2.69%.

Which inhibition does the source give for `CCCNCc1cc(OC)c(OCc2ccccc2)cc1Br` here?
The inhibition was 6.93%.

With `Cc1cc(N2CCN(Cc3ccccc3)CC2)n2nc(C)c(-c3ccccc3)c2n1` as the compound, how does the inhibition read?
The inhibition was -3.83%.

With `Cc1nn2c(N3CCN(C4CCCC4)CC3)cc(C(C)(C)C)nc2c1-c1ccccc1` as the compound, how does the inhibition read?
Its inhibition is 8.34%.

Which inhibition does the source give for `Cc1nn2c(N3CCN(C(=O)c4ccco4)CC3)cc(C(C)(C)C)nc2c1-c1ccccc1` here?
The inhibition was 32.7%.

With `CCN1CCN(c2cc(C(C)C)nc3c(-c4ccccc4)c(C)nn23)CC1` as the compound, how does the inhibition read?
Its inhibition is 11.2%.

With `O=C(CCc1ccccc1)NC1CCSC1=O` (centres undefined) as the compound, how does the inhibition read?
The inhibition was -9.93%.

Which inhibition does the source give for `NC1=NC[C@@H](Cc2ccc(O)cc2)N1CCc1cc(C(F)(F)F)cc(C(F)(F)F)c1` here?
The inhibition was 11.5%.

With `NC1=NC[C@H](Cc2ccccc2)N1CC1CCCCC1` as the compound, how does the inhibition read?
Its inhibition is -8.5%.

With `CCCCN1C(N)=NC[C@@H]1Cc1ccc(O)cc1` as the compound, how does the inhibition read?
Its inhibition is -2.68%.

With `NC1=NC[C@@H](Cc2ccc(O)cc2)N1CCC12CC3CC(CC(C3)C1)C2` as the compound, how does the inhibition read?
Its inhibition is 20.2%.

With `NC1=NC[C@H](c2ccccc2)N1CCCCC1CCCCC1` as the compound, how does the inhibition read?
The inhibition was 52.1%.

Which inhibition does the source give for `FC(F)(F)c1cc(CCN2C(=S)NC[C@@H]2CC2CCCCC2)cc(C(F)(F)F)c1` here?
The inhibition was -1.6%.

For `NC1=NC[C@H](Cc2ccc(O)cc2)N1CC1CCCCC1`, which inhibition is on record?
Its inhibition is -3.49%.

For `NC1=NC[C@@H](Cc2ccc(O)cc2)N1CC1CCCCC1`, which inhibition is on record?
Its inhibition is -0.61%.

With `COC(=O)c1ccc(COc2ccccc2/C=C(\C#N)C(=O)NC(C)C)cc1` as the compound, how does the inhibition read?
The inhibition was 4.92%.

Which inhibition does the source give for `COc1ccc(-n2c(O)c(C(C)=NCc3ccco3)c(=O)[nH]c2=O)cc1` here?
Its inhibition is 2.3%.

With `CCOC(=O)C1=C(CSc2nc(-c3ccccc3)ccc2C#N)OC(N)=C(C#N)C1c1ccccc1` (centres undefined) as the compound, how does the inhibition read?
The inhibition was -11.5%.

For `CCn1c(CCc2nc3ccccc3[nH]2)n[nH]c1=S`, which inhibition is on record?
The inhibition was -3.65%.

Which inhibition does the source give for `COc1ccccc1NC(=O)N1CCN(c2ccnc3cc(Cl)ccc23)CC1` here?
Its inhibition is 9.81%.

With `Cc1cccc(Cl)c1NC(=O)N1CCN(c2ccnc3cc(Cl)ccc23)CC1` as the compound, how does the inhibition read?
Its inhibition is 0.44%.

For `Cc1ccc(F)cc1NC(=O)N1CCN(c2ccnc3cc(Cl)ccc23)CC1`, which inhibition is on record?
Its inhibition is 25.6%.

Which inhibition does the source give for `CC(=O)N1CCN(c2ccnc3cc(Cl)ccc23)CC1` here?
The inhibition was -0.19%.

For `O=C(N/N=C/c1ccc2c(c1)OCO2)c1cc(-c2ccccc2)nc2ccccc12`, which inhibition is on record?
Its inhibition is 9.28%.

With `CC1CCCCC1NC(=O)COc1ccc(-n2cnnn2)cc1` (centres undefined) as the compound, how does the inhibition read?
The inhibition was 3.54%.

For `COc1ccc(/C=N/NC(=O)Cn2cnc3c2c(=O)n(C)c(=O)n3C)cc1`, which inhibition is on record?
Its inhibition is 0.48%.

For `CCc1ccc(C(C(=O)NC(C)(C)CC)N(Cc2ccco2)C(=O)Cn2nnc3ccccc32)cc1` (centres undefined), which inhibition is on record?
Its inhibition is 2.42%.

Which inhibition does the source give for `COc1ccc(NS(=O)(=O)c2ccc(Cl)c(NC(=O)c3cccnc3Cl)c2)cc1` here?
Its inhibition is 9.9%.

For `O=[N+]([O-])c1cccc2c(Cl)ccnc12`, which inhibition is on record?
Its inhibition is -5.33%.

With `Cc1ccc(O)c(C(=O)CC(=O)c2cccc(F)c2)c1` as the compound, how does the inhibition read?
Its inhibition is 62.1%.

For `Cc1ccc(C(=O)CNc2cccc(Cl)c2)cc1`, which inhibition is on record?
Its inhibition is -5.8%.

Which inhibition does the source give for `Cc1ccc(C(=O)CC(=O)c2ccc(C(C)(C)C)cc2)cc1` here?
Its inhibition is 3.46%.

For `CC(C)(C)c1ccc(C(=O)NNC(=O)c2ccc(Cl)cc2)cc1`, which inhibition is on record?
The inhibition was 1.17%.

For `Cc1ccc(C(=O)CNc2ccc(Cl)cc2)cc1`, which inhibition is on record?
Its inhibition is -1.34%.

Which inhibition does the source give for `Cc1ccc(NCCC(=O)c2ccc(Cl)cc2)cc1` here?
Its inhibition is 51.3%.

Which inhibition does the source give for `CCOC(=O)c1c(CS(=O)(=O)c2ccccc2)n(C)c2cc(Br)c(O)c(CN(C)C)c12` here?
The inhibition was -0.08%.

Which inhibition does the source give for `COc1cccc(N=Nc2c(N)[nH]n3c(=O)cc(-c4ccccc4)nc23)c1` here?
Its inhibition is 70.2%.

Which inhibition does the source give for `CCC(Oc1ccccc1)C(=O)N1CCN(c2ccccn2)CC1` (centres undefined) here?
Its inhibition is 0.51%.

For `O=C(Nc1ccc(-c2nnn(CC(=O)N3CCN(C(=O)c4ccco4)CC3)n2)cc1)c1ccccc1F`, which inhibition is on record?
The inhibition was -1.57%.

For `O=C(O)/C=C/C(=O)NC1CC1`, which inhibition is on record?
Its inhibition is -1.35%.

With `Cc1ccc(N/C=C(\C2OC(=O)c3ccccc32)[N+](=O)[O-])c(C)c1` (centres undefined) as the compound, how does the inhibition read?
Its inhibition is 0.81%.

With `O=C1OC(/C(=C\Nc2ccc(F)cc2F)[N+](=O)[O-])c2ccccc21` (centres undefined) as the compound, how does the inhibition read?
Its inhibition is 6.38%.

With `O=C(c1ccc([N+](=O)[O-])s1)N1CCN(c2ccccc2)CC1` as the compound, how does the inhibition read?
Its inhibition is 2.71%.

For `O=C(c1cccc([N+](=O)[O-])c1)N1CCN(c2cccc(Cl)c2)CC1`, which inhibition is on record?
The inhibition was 2.48%.

With `COc1ccc(C2Nc3ccccc3C(=O)N2c2ccccc2)cc1COc1ccccn1` (centres undefined) as the compound, how does the inhibition read?
Its inhibition is 6.87%.

Which inhibition does the source give for `CCN(CC)CCNS(=O)(=O)c1ccc(C(=O)NN)cc1` here?
Its inhibition is 2.36%.

For `Cc1cccc(C)c1OCc1nnc2c3cnn(C)c3ncn12`, which inhibition is on record?
The inhibition was -9.69%.

For `COC(=O)c1c(C)oc(C)c1S(=O)(=O)N(C)C1CCCCC1`, which inhibition is on record?
The inhibition was -4.71%.

Which inhibition does the source give for `C(=Nc1ccc(Nc2ccccc2)cc1)c1ccc2ccccc2c1` here?
The inhibition was 51.2%.

Which inhibition does the source give for `O=[N+]([O-])c1ccc(N=Cc2ccc(Br)c([N+](=O)[O-])c2)cc1` here?
The inhibition was 8.65%.

For `COc1ccc(C(=O)CN2C3=NCCCN3c3ccccc32)cc1OC`, which inhibition is on record?
Its inhibition is -2.22%.

Which inhibition does the source give for `CCc1c(C(=O)N/N=C/c2ccsc2)csc1C` here?
Its inhibition is -6.79%.

Which inhibition does the source give for `CCc1ccc(C(=O)NC(C(=O)O)C(C)C)cc1` (centres undefined) here?
The inhibition was -19.3%.

For `COc1cccc(NC(=O)CCSc2ccc3ccccc3n2)c1`, which inhibition is on record?
The inhibition was 28.7%.

Which inhibition does the source give for `COc1ccc(NC(=O)CCSc2ccc3ccccc3n2)cc1` here?
Its inhibition is 70.9%.

Which inhibition does the source give for `Cc1cc(C)n2nc(N)c(N=Nc3cccc(Cl)c3)c2n1` here?
The inhibition was 79.8%.

For `Cc1nc(S/C(=C/c2ccc(-c3ccc(C(=O)O)cc3)o2)C(=O)O)n[nH]1`, which inhibition is on record?
The inhibition was -17.2%.

For `CC(=O)c1ccc(-c2ccc(/C=C(/Sc3n[nH]c(C)n3)C(=O)O)o2)cc1`, which inhibition is on record?
The inhibition was 6.55%.

Which inhibition does the source give for `O=c1oc2ccccc2c(N2CCCCC2)c1CN1CCCCC1` here?
Its inhibition is 1.71%.

Which inhibition does the source give for `COc1ccc(OC)c(NC(=O)c2cc3ccccc3o2)c1` here?
The inhibition was 7.13%.

Which inhibition does the source give for `COc1ccc(OC(=O)c2cc3ccccc3o2)cc1` here?
The inhibition was 0.38%.

Which inhibition does the source give for `O=C1CCCC2=C1C(c1ccncc1)c1c(nc(SCc3ccccc3Cl)[nH]c1=O)N2` (centres undefined) here?
Its inhibition is 11.3%.

For `CC[C@@H](C)C(NC(=O)OC(C)(C)C)c1cn([C@@H](CCC(=O)OC(C)(C)C)C(=O)N2CCN(C(=O)OC(C)(C)C)CC2)nn1` (some centres undefined), which inhibition is on record?
Its inhibition is -1.45%.

Which inhibition does the source give for `O=C(c1ccc(COc2c(F)c(F)c(F)c(F)c2F)o1)N1CCN(Cc2ccc3c(c2)OCO3)CC1` here?
Its inhibition is -9.41%.

With `O=C(c1ccc(COc2ccccc2Cl)o1)N1CCN(Cc2ccc3c(c2)OCO3)CC1` as the compound, how does the inhibition read?
Its inhibition is -0.88% and 13.3%.

For `OCCC1CN(Cc2cccc(-n3cccn3)c2)CCN1Cc1ccccc1` (centres undefined), which inhibition is on record?
Its inhibition is -1.74%.

With `CC(CCc1ccccc1)NC(=O)CSc1nc(N)cc(N)n1` (centres undefined) as the compound, how does the inhibition read?
The inhibition was -5.33%.

Which inhibition does the source give for `COc1cccc(C2(O)CCN(Cc3ccncc3)CC2)c1` here?
Its inhibition is -10.2%.

With `COc1cc2c(C(=O)O)c(C)n(C)c2cc1Br` as the compound, how does the inhibition read?
The inhibition was -0.16%.

For `Cc1cnc(C(=O)NCc2ccc(Cl)cc2Cl)cn1`, which inhibition is on record?
The inhibition was -2.88%.

For `CCOC(=O)c1cc(C)nc(SC)c1C#N`, which inhibition is on record?
The inhibition was 2.58%.

For `C#CCSc1nc(C)cc(C(=O)OCC)c1C#N`, which inhibition is on record?
The inhibition was -3.19%.

For `NC1=NC(c2ccccc2)=NC1(NC(=O)c1ccccc1)C(Cl)Cl` (centres undefined), which inhibition is on record?
Its inhibition is -0.7%.

Which inhibition does the source give for `COc1ccc(OCC(O)CN(CCO)CC(O)Cn2ccc3ccccc32)cc1` (centres undefined) here?
The inhibition was 3.01%.

Which inhibition does the source give for `COC(=O)c1ccc(OCC(O)CN(CCO)CC(O)Cn2ccc3ccccc32)cc1` (centres undefined) here?
Its inhibition is 4.35%.

For `Cc1ccsc1C(=O)C1CCCN(Cc2cc(F)ccc2-n2cccn2)C1` (centres undefined), which inhibition is on record?
The inhibition was 10.8%.

With `O=C(NC1CC1)c1ccc(-c2nc3ccccc3s2)s1` as the compound, how does the inhibition read?
Its inhibition is 46.3%.

With `Cc1noc(C)c1COC(=O)c1ccc(-c2nc3ccccc3s2)s1` as the compound, how does the inhibition read?
Its inhibition is -10.8%.

For `CCN1CCN(C(=O)c2ccc(-c3nc4ccccc4s3)s2)CC1`, which inhibition is on record?
Its inhibition is 0.41%.

Which inhibition does the source give for `COCCNC(=O)COC(=O)CSCc1nc2ccccc2s1` here?
Its inhibition is -1.53%.

With `O=S(=O)(NC1CCCCC1)c1ccc(Br)cc1` as the compound, how does the inhibition read?
Its inhibition is 3.07%.

Which inhibition does the source give for `Cc1occc(=O)c1OCc1c(F)cccc1Cl` here?
Its inhibition is 1.78%.

Which inhibition does the source give for `CC(C)CNC(=O)COc1ccc(Sc2ccc(OCC(=O)NCC(C)C)cc2)cc1` here?
Its inhibition is 4.46%.

Which inhibition does the source give for `CCc1nnc(NC(=O)CCC(=O)NCc2ccc(OC)cc2)s1` here?
Its inhibition is -3.41%.

Reference: PubChem BioAssay AID1626 (SRMLSC, 2009)
